Screening data deposited in PubChem by several laboratories.
pPAFAH inh: pPAFAH (human) enzyme inhibition. recombinant pPAFAH, FP-rhodamine probe fluorescence polarization. inhibition, % at 3.39 µM. 330,000 compounds, 1.5% hits. AID 463082;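 active = inhibition above the mean inhibition across the screen plus 3 SD, cut at about 25% in these data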;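 note: inhibitors block binding of the rhodamine activity-based probe so polarization drops; 0% = enzyme with DMSO and 100% = wells lacking pPAFAH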
PAFAH2 FP inh: inhibitors of human PAFAH2; recombinant PAFAH2, FP-rhodamine activity probe, fluorescence polarization; inhibition, % at 3.39 µM; 340,000 compounds, 0.99% hits;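 active = inhibition above the mean over all tested compounds plus 3 SD, cut at about 30% in these data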;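 note: inhibitors block probe labeling of enzyme so polarization drops; 0% = enzyme with DMSO and 100% = wells lacking PAFAH2 protein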
PAFAH1B2 FP inh: PAFAH1B2 (human) inhibition; P68402; recombinant PAFAH1B2, FP-rhodamine activity probe, fluorescence polarization; inhibition, % at 3.39 µM; 340,000 compounds, 1.2% hits; AID 492953;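 active = inhibition above the mean of all tested compounds plus 3 SD, cut at about 24% in these data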;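 note: 0% = enzyme with DMSO and 100% = wells lacking PAFAH1B2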
ATG4B inhibitor: blocks human ATG4B protease cleavage of LC3 substrate; Q9Y4P1; ATG4B cleavage of LC3-PLA2, NBD-HPC fluorescence, 1 h; inhibition, % at 8.33 µM; 340,000 compounds, 0.51% hits; AID 504462; in the data active = inhibition above about 40%
PAFAH1B3 FP inh: inhibitors of human PAFAH1B3 | recombinant PAFAH1B3, FP-rhodamine probe, fluorescence polarization | inhibition, % at 3.39 µM | 340,000 compounds, 0.28% hits;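 active = inhibition above the screen-wide average of all tested compounds plus 3 SD, cut at about 25% in these data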;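 note: 0% = enzyme with DMSO only and 100% = wells lacking PAFAH1B3 protein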
DAGLB inh: diacylglycerol lipase beta (human) inhibition | Q8NCG7 | HEK293T DAGLB membrane lysate, EnzChek fluorogenic substrate | inhibition, % at 5.17 µM | 340,000 compounds, 0.059% hits; in the data active = inhibition above about 34%;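 note: 0% = enzyme with vehicle and 100% = wells lacking enzyme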
Target sequence (Q8NCG7 whole entry, looked up): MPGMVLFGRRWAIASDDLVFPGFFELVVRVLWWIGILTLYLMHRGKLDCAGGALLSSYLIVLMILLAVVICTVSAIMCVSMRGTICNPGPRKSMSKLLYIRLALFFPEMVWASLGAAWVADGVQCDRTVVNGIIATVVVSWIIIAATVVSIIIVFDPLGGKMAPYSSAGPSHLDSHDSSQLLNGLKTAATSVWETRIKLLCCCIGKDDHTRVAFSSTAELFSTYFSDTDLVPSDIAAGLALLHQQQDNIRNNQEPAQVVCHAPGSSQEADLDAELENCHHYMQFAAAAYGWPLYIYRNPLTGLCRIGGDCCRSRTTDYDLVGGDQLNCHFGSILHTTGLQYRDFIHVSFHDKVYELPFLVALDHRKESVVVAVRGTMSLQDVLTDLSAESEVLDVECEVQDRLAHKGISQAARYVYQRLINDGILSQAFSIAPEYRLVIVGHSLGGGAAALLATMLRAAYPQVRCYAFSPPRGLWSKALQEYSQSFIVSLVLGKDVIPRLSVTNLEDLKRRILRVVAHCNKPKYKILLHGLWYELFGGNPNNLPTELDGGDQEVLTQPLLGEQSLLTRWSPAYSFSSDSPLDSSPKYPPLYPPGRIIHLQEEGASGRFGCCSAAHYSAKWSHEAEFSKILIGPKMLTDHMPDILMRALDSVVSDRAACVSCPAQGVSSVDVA
Starred values were filed as active, the others as inactive; nt = no result given. An excerpt weighted towards active compounds, which were near 3% of everything screened.

SMILES	pPAFAH inh	PAFAH2 FP inh	PAFAH1B2 FP inh	ATG4B inhibitor	PAFAH1B3 FP inh	DAGLB inh
O=C(N/N=C/c1ccncc1)c1cccs1	3	0	4	-14	2	0
CCOC(=O)c1oc2ccccc2c1COC(=O)CNC(=O)c1cccc(C)c1	4	5	0	-5	-8	-2
Cc1c(C(=O)OCCOc2ccc(Br)cc2)sc(=S)n1C	-1	3	28*	6	3	-8
CCCN(CCC)S(=O)(=O)c1ccc(C(=O)NNc2nc(-c3ccccc3)c3cc(Br)ccc3n2)cc1	-9	-11	-9	10	-4	-16
CC(=O)c1nn(-c2cccc(Br)c2)cc1C(=O)c1ccco1	25*	5	-4	-9	8	-2
COc1ccc(-n2c(SCC(=O)N3CCc4ccccc43)nnc2-c2c[nH]c3ccccc23)cc1	0	-13	3	2	-3	0
Cc1cccc(NC(=O)COC(=O)C2C3CC4OC(=O)C2C4C3)c1C (stereo not drawn)	-3	7	3	1	-2	0
O=C1CS/C(=C\S(=O)(=O)c2ccc(Cl)cc2)N1	4	1	25*	0	-3	1
O=C1N(Cc2ccccc2)c2ccccc2C12OCCO2	25*	2	-2	3	10	-1
Cc1cc(NC(=O)CSc2nc3ccccc3c(=O)n2C2CCCC2)no1	30*	-2	0	2	2	-5
CN(Cc1nc2ccccc2c(=O)[nH]1)C(=O)c1ccc(S(=O)(=O)N2CCCC2)cc1	3	-4	5	-5	11	2
CC(C)CCN1CCN(Cc2ccc(N3CCNC3=O)cc2)CC1CCO (stereo not drawn)	-2	3	-2	6	3	1
COC(=O)c1ccc(CSc2nc3scc(-c4cccs4)c3c(=O)[nH]2)o1	29*	16	11	54*	6	10
CCC(C)(C)C1CCC(NC(=O)c2ccc(S(=O)(=O)N3CCOCC3)cc2)CC1 (stereo not drawn)	3	7	9	-2	-2	-1
CCN(CC)S(=O)(=O)c1ccc(N2CCOCC2)c(NC(=O)c2c3c(nc4ccccc24)CCC3)c1	26*	17	-6	-10	-3	0
CC1CC(C)CN(S(=O)(=O)CC23CCC(CC2=O)C3(C)C)C1 (stereo not drawn)	3	-9	2	-1	-1	-1
C[C@@]12C(=O)N(Cc3ccccc3)CC(=O)N1[C@H](/C=C/c1ccccc1)[C@@H]1C(=O)N(c3ccccc3)C(=O)[C@@H]12	4	5	4	-16	10	1
O=C(NC1CCSc2ccccc21)c1ccccc1Br (stereo not drawn)	0	-1	4	-2	15	-2
COc1ccc(S(=O)(=O)Nc2ccc3c(c2)CC(=O)N([C@@H](C)CO)C[C@@H](C)[C@@H](CN(C)Cc2ccccc2)O3)cc1	11	3	38*	-32	7	3
CC1CCN(S(=O)(=O)c2ccc(NC(=O)CN3CCOCC3)cc2)CC1	3	9	33*	-2	17	-1
CC(C)NC(=O)N(C)C[C@@H]1Oc2c(NC(=O)Nc3ccccc3)cccc2C(=O)N([C@H](C)CO)C[C@H]1C	4	-3	5	-6	16	-1
CCc1ccc(OC2=NS(=O)(=O)c3ccccc32)cc1	nt	0	3	-2	8	0
O=[N+]([O-])c1ccc(N/N=C/c2ccc(O)c(O)c2O)c(S(=O)(=O)N2CCOCC2)c1	nt	13	7	-5	11	22
Oc1ccc(/C=N/N(c2ccccc2)c2ccccc2)c(O)c1O	69*	9	4	nt	-5	18
CCC(=O)NC(c1cccs1)c1cc(Cl)c2cccnc2c1O (stereo not drawn)	34*	-3	7	1	12	21
SMILES	pPAFAH inh	PAFAH2 FP inh	PAFAH1B2 FP inh	ATG4B inhibitor	PAFAH1B3 FP inh	DAGLB inh
COc1ccc(-c2cc(=O)c(C(=O)c3ccc(C)cc3)n[nH]2)cc1	4	-2	3	-1	8	-3
COc1cccc(NC(=O)CN(C)C(=O)c2cccc(NS(=O)(=O)c3ccc(Br)cc3)c2)c1	nt	4	30*	-22	0	-2
NC(=O)C1CN(C(=O)c2cccc(S(=O)(=O)N3CCc4ccccc43)c2)c2ccccc2O1 (stereo not drawn)	2	6	23	-1	6	-5
NS(=O)(=O)c1ccc(NC(=O)CSc2nc3ccccc3n2-c2ccccc2)cc1	32*	-15	-3	-13	-15	0
CCN(Cc1ccccc1)c1ccc(/C=N/NS(=O)(=O)c2cccc([N+](=O)[O-])c2)cc1	4	5	45*	-10	-4	1
O=S(=O)(c1ccc(Br)cc1)N1CCC2(CC1)OCCO2	-2	8	27*	-1	7	-3
COc1ccc(-n2c(C)c3c(OC)cccc(=O)c3c2C)cc1	21	13	5	2	3	4
Cc1[nH]n(C(N)=S)c(=O)c1N=Nc1cccc(Cl)c1	11	5	9	-1	11	15
CCCN1CNC(=S)N(Cc2ccccc2)C1	0	5	2	-13	4	1
O=C(Cc1cccc2ccccc12)Nc1nc(-c2cccc([N+](=O)[O-])c2)cs1	-1	2	3	-10	4	-4
CC1CCCCC1NS(=O)(=O)c1ccc(S(=O)(=O)N2CCCC2)cc1 (stereo not drawn)	26*	2	14	-9	3	-2
O=C(OC1CCOC1=O)c1cccc(S(=O)(=O)Nc2cccc(Cl)c2)c1 (stereo not drawn)	27*	16	-4	-3	9	1
COc1ccc(/C=N/OCC(=O)Nc2ccc3c(c2)OCO3)c(OC)c1	8	-5	3	-3	0	-11
COc1ccc(N(CC(=O)NCCSc2ccc(C)cc2)S(=O)(=O)c2ccccc2)c(OC)c1	8	-18	27*	9	6	0
CC1CCN(c2ccc(C(=O)O)cc2NS(=O)(=O)c2ccc(Br)cc2)CC1	3	10	28*	6	7	6
N#C/C(=C\c1ccc(O)c(O)c1)C(=O)NCCc1ccccc1	27*	36*	64*	-5	15	29
COc1cc(NC(=O)Cc2ccccc2)c(C(=O)O)cc1OC	2	3	9	-3	0	-3
COCCNC(=O)c1onc(CSc2ccc(Cl)cc2)c1C(=O)O	4	10	28*	-10	6	1
CCOC(=O)c1c(NC(=O)/C=C/C(=O)O)sc(C)c1-c1ccc(C(C)(C)C)cc1	33*	-2	-4	15	-16	20
CCn1c(CSc2nnc3ccccn23)nc2cc(C(=O)O)ccc21	26*	60*	49*	-4	44*	2
CNc1ncnc2sc(-c3ccccc3)cc12	8	0	0	1	7	2
Cc1noc(C)c1C(c1ccccc1)c1ccccc1	2	-3	29*	6	1	-4
